In PubChem BioAssay one finds composite z-score data, which are given here for 28 molecules.

The assay concerns Human papillomavirus type 1a protein E7 (residues 44-93). The assay is described as follows: HPV1a E7 fragment binders on microarrays, primary screen, biochemical, small-molecule microarray, residues 44-93, 635 nm fluorescence (AID 1108).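 Also: E7 fragment applied at 1 µg/mL in TBST for 1 h at 4 C; score combines spot fluorescence with its signal to noise ratio.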 The conditions noted are these: small-molecule microarray binding, fluorescence 635 nm; higher = more signal.
Turning to `COC(=O)c1nc2oc1CC[C@@H](CO)NC(=O)N(C)Cc1cnnn1C[C@H](Cc1ccccc1)NC2=O`, the composite z-score was -0.367.

The molecule `CCOC(=O)C1=CC[C@@H](c2cccc(Cl)c2)N(S(=O)(=O)c2ccc(C)cc2)C1` came in with a composite z-score of 0.412.

The molecule `C=C(COC)/C(=C/C[C@H](OC(=O)c1ccncc1)c1ccccc1OCCO)c1cnc2ccccc2c1` displayed a composite z-score of 1.4.

Molecule `C[C@@H]1ON(c2ccc(C(=O)OC(C)(C)C)cc2)[C@H](c2ccc(O)cc2)[C@H]1C(=O)N1C(=O)OC[C@H]1Cc1ccccc1` returned a composite z-score of 0.606.

In the case of `CC(C)N1C(=O)C[C@@](C(=O)NCCCN(C)C)(c2ccc([N+](=O)[O-])cc2)[C@H]1c1ccc(CO)cc1`, the composite z-score was -0.218.

Molecule `COC(=O)C(CC#Cc1ccc2c(c1)[C@]1(C(=O)N2)[C@H](C(=O)N2CCN(c3ncccn3)CC2)[C@H]2C(=O)O[C@H](c3ccccc3)[C@H](c3ccccc3)N2[C@@H]1c1ccc(OCCO)cc1)C(=O)OC` registered a composite z-score of 1.45.

Molecule `CN(C)CCCNC(=O)[C@@]1(C)c2ccccc2C(=O)N(Cc2ccccc2)[C@H]1c1ccc(CO)cc1` yielded a composite z-score of -0.775.

In turn, `CC(C)C(=C=CC[C@H](O)c1cccc(OCCO)c1)C[C@H](O)c1cc(Cl)cc(Cl)c1O` registered a composite z-score of 0.851.

`COCCCNC(=O)[C@@]1(Cc2ccccc2N=[N+]=[N-])N=C(c2ccc(OCCCO)cc2)O[C@H]1c1ccccc1` registered a composite z-score of 1.41.

On to `COc1ccc([Si](C)(C)[C@@H]2[C@@H](CC(=O)N3Cc4ccccc4C[C@H]3CO)O[C@]3(C(=O)N(Cc4cccc(N5C(=O)c6cccc7cccc5c67)c4)c4ccccc43)[C@H]2C)cc1`, for which the composite z-score turned out to be 1.21.

In the case of `COc1ccc([Si](C)(C)[C@@H]2[C@@H](CC(=O)N(CCO)Cc3ccccc3)O[C@]3(C(=O)N(Cc4cccc(N5CCOC5=O)c4)c4ccccc43)[C@H]2C)cc1`, the composite z-score was -0.139.

The molecule `CC(=O)c1ccc(C(O)C2C=CC3C(=O)N(c4ccccc4)C(=O)C3N2Nc2ccc(C#N)cc2)cc1` (stereo not drawn) showed a composite z-score of 0.909.

`COC1OC[C@]2(C)[C@H]3C4=C(CN2C(=O)OC(C)(C)C)[C@H](C)C(CO)C(CO)C4CC[C@@H]13` (stereo partly drawn) yielded a composite z-score of 1.22.

In turn, `COCCCNC(=O)[C@@]1(Cc2ccccc2CN=[N+]=[N-])N=C(c2ccc(OCCCO)cc2)O[C@H]1c1ccccc1` registered a composite z-score of 1.47.

The molecule `COc1cc(CO)cc(I)c1O[C@H]1C=C(C(=O)NCCO)C[C@@H](NCc2ccc(F)cc2)[C@@H]1O` returned a composite z-score of -1.08.

The molecule `C=CCC(OC(C)=O)[C@@H]1[C@@H](N(Cc2cccc3ccccc23)C(=O)Cc2ccc(F)cc2)c2cc(OCCCO)ccc2N1C(=O)c1ccc2ccccc2n1` (stereo partly drawn) had a composite z-score of -0.829.

`[N-]=[N+]=Nc1ccccc1[C@H]1OC(c2ccc(OCCCO)cc2)=N[C@@]1(Cc1ccccc1)C(=O)N1CCCCC1` yielded a composite z-score of 1.45.

For the molecule `O=C(NCc1ccccc1)[C@@H]1c2ccccc2C(=O)N(Cc2ccccc2C(F)(F)F)[C@H]1c1ccc(CO)cc1`, the composite z-score stood at 0.966.

As for `CC=CC(O)C1C=CC2C(=O)N(c3ccccc3)C(=O)C2N1Nc1ccccc1F` (stereo not drawn), the composite z-score is 0.286.

With `O=C1O[C@H](c2ccccc2)[C@H](c2ccccc2)N2[C@H]1[C@@H](C(=O)O)[C@]1(C(=O)Nc3ccc(C#CC4=CCCCC4)cc31)[C@H]2c1ccc(O)cc1`, the composite z-score worked out at 1.33.

In turn, `C=CCOC(=O)[C@H]1[C@@H]2C(=O)O[C@@H](c3ccccc3)[C@@H](c3ccccc3)N2[C@@H](c2ccc(OCCOC(=O)[C@@H]3C[C@@H]4C(=O)N5CCC[C@H]5C(=O)N4[C@@H]3c3ccc(O)cc3)cc2)[C@]12C(=O)Nc1ccc(I)cc12` had a composite z-score of -0.0566.

For the molecule `CCCC[C@@H]1C[C@H]1[C@@H](NC(=O)c1ccccc1)c1ccc(C(F)(F)F)cc1`, the composite z-score is -1.52.

`C=C(C)c1cc2c(c(CCCCCC)n1)[Si](C(C)C)(C(C)C)OC2`: the composite z-score is -1.01.

For the molecule `COC(=O)[C@@]1(Cc2ccc(OC)cc2)[C@@H]2C(=CC(=O)[C@H]2CC(=O)C(=O)N(C)C)CN1C(=O)c1ccccc1`, the composite z-score stood at 1.42.

For the molecule `COC(=O)c1cn(C[C@@H](Cc2ccccc2)NC(=O)N[C@H](CO)CCc2oc(C(C)=O)c(C(=O)OC)c2C(=O)OC)nn1`, the composite z-score was determined as 0.303.

`COCCOC(=O)N1C(=O)[C@@]2(c3cc(C#CC4(O)CCCCCC4)ccc31)[C@H](c1ccc(O)cc1)N1[C@H](c3ccccc3)[C@H](c3ccccc3)OC(=O)[C@H]1[C@@H]2C(=O)NC[C@H](O)c1ccccc1` gave a composite z-score of 1.05.

As to `C=C(C)C1CCC(C(O)C2C=CC3C(=O)N(C)C(=O)C3N2N2CCCCC2)CC1` (stereo not drawn), the composite z-score is 1.44.

As for `CC(C)(C)N1CC=CC23O[C@@H]4C=CCOC(=O)[C@@H]4[C@H]2C(=O)N(CCCCCCO)[C@@H]3C1=O` (stereo partly drawn), the composite z-score is -1.38.
